Reference: PubChem BioAssay (NCI)
The panel holds about 83,000 compounds, 20% with a hit somewhere; the sample as a whole holds those more often.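 Values shown are percent growth following 48 h exposure of cells in 96-well plates to a single concentration of compound; below 10 was considered active.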 Active and inactive are the calls of the source.

Key:
Assay in all cases: NCI-60 one-dose screen, 48 h (100 = growth as untreated, 0 = no growth, -100 = all killed)
Conditions in all cases: 10 µM unless noted
[1] = test system: RPMI-8226 leukemia
[2] = test system: OVCAR-8 ovarian
[3] = test system: OVCAR-5 ovarian
[4] = test system: OVCAR-4 ovarian
[5] = test system: SK-OV-3 ovarian
[6] = test system: OVCAR-3 ovarian
[7] = test system: HS 578T breast
[8] = test system: NCI/ADR-RES ovarian
[9] = test system: T-47D breast
[10] = test system: IGROV1 ovarian

Measured: growth

O=c1c(O)cccn1CCCNCCCN(CCCn1cccc(O)c1=O)CCCn1cccc(O)c1=O
inactive: [1] 131% | [2] 114% | [3] 94.7% | [4] 101% | [5] 97.3% | [6] 103% | [7] 120% | [8] 101% | [9] 101%

COc1ccc(C2=NN(C(=O)c3cc(OC)c(OC)c(OC)c3)C(c3ccc(C#N)cc3)C2)cc1OC (stereo unspecified)
inactive: [1] 60.8% | [2] 32.8% | [3] 58.8% | [5] 19.8% | [10] 13.4% | [9] 37.1%
active: [6] -47.8% | [7] -18.3% | [8] 2.92%

COc1ccc(-n2nc3c(c2-c2ccc(OC)c(OC)c2)-c2oncc2CC3)cc1
inactive: [1] 56.7% | [2] 84.7% | [3] 99.5% | [4] 86.1% | [5] 106% | [6] 76.4% | [8] 80.6% | [9] 71%
